These results are taken from PubChem BioAssay (NCATS).

Each structure is given as a SMILES string. Records with an inconclusive call do not appear. Entries that show only a call come without a potency. A number with no mark means an inactive call. Calls of active or inactive are those of the source. Calls come from the whole dose curve; as a rule, active = well fitted inhibition curve with a large enough effect; inconclusive = small, poorly fitted or top-dose-only effect; inactive = flat fitted curve, though single readings scatter.

The assay deals with Calcium and integrin-binding protein 1 (Homo sapiens) (UniProt Q99828). The assay is described as follows: Primary qHTS for Identification of Calcium Integrin Binding Protein 1 (CIB1) Competitor (AID 1508620). Note: top concentration of the series differs between compounds. To be noted: CIB1-GST / FITC-alphaIIb peptide fluorescence polarization; series mostly up to 57.7 µM. The gist of the method: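 Fluorescence polarization competition: GST-tagged CIB1 (1 uM final) preincubated with compound 15 min at room temperature, then FITC-labelled alphaIIb peptide (100 nM final) added. After 15 min at room temperature, polarization read at Ex 480/Em 540.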
Sequence of Calcium and integrin-binding protein 1 (Homo sapiens) (Q99828 whole entry, looked up): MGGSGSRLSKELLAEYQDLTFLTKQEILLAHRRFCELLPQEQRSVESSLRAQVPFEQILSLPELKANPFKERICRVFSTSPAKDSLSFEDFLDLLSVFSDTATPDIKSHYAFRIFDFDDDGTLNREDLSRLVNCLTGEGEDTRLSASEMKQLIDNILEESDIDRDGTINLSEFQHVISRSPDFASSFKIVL
(In general: qHTS replaces the single test concentration by a dilution series.)
For the molecule `CC(=O)NCC(=O)N1[C@H]2CC[C@H]1c1cc(Nc3ncc(C(F)(F)F)c(NC4CCC4)n3)ccc12`, the Potency entry is “inactive”.

On to `COc1cc2c(cc1O)CCC1C2CC[C@@]2(C)C1CC[C@@H]2O` (stereo partly drawn), for which the Potency result is “inactive”.

Take `CC(C)(C)[C@H](NC(=O)c1ccc(N)c(Cl)c1)C(=O)N1CCC[C@@H]1C(=O)N[C@H](C#N)CC(=O)O`: the activity change, negative = inhibition is -8.66% [at 6.45 µM].

For `C=C1CCC2[C@](C)(CO)C(O)CC[C@]2(C)C1CC=C1C(=O)OCC1O` (stereo partly drawn), the Potency result is “inactive”.

Consider `CC(=O)OCC(=O)[C@@]1(O)CC[C@H]2[C@@H]3CCC4=CC(=O)CC[C@]4(C)[C@@H]3C(=O)C[C@@]21C`, for which the Potency entry is “inactive”.

Consider `N#CC(=C(N)Sc1ccc(N)cc1)c1ccccc1C(F)(F)F`, for which the Potency entry is “inactive”.

Regarding `C=C1C[C@@]2(O)O[C@@]3(C[C@H]2C(C)C)[C@H](C)CC[C@H]13`, the Potency result is “inactive”.

On to `O=C1NC(=O)[C@@H](c2cn3c4c(cccc24)CCC3)[C@H]1c1c[nH]c2ccccc12`, for which the Potency entry is “inactive”.

For the molecule `CC(C)(O)[C@H]1CC[C@@](C)([C@H]2[C@@H](O)C[C@@]3(C)[C@@H]4C[C@H](O[C@@H]5O[C@H](CO)[C@@H](O)[C@H](O)[C@@H]5O)[C@H]5C(C)(C)[C@@H](O[C@@H]6OC[C@@H](O)[C@H](O)[C@@H]6O)CC[C@@]56C[C@@]46CC[C@]23C)O1`, the Potency result is “inactive”.

For the molecule `CS[C@H]1SC[C@@H]2C(=O)N(C)[C@H](C(C)C)C(=O)OC[C@H](NC(=O)c3cnc4ccccc4n3)C(=O)N[C@H](C)C(=O)N(C)[C@@H]1C(=O)N(C)[C@H](C(C)C)C(=O)OC[C@H](NC(=O)c1cnc3ccccc3n1)C(=O)N[C@H](C)C(=O)N2C`, the Potency result is “inactive”.

Take `CC(C=CC=C(C)C=CC1=C(C)CCCC1(C)C)=CC=CC=C(C)C=CC=C(C)C=CC1=C(C)CCCC1(C)C`: the Potency result was “inactive”.

`O=c1c(O)c(-c2ccc(O)c(O)c2)oc2cc(O)ccc12`: the Potency result is “inactive”.

As to `CON=C(C(=O)N[C@@H]1C(=O)N2C(C(=O)O)=C(Cn3ccc(=N)n3CCO)CS[C@H]12)c1csc(N)n1`, the Potency entry was “inactive”.

On to `OCC(O)C(O)C(O)CO` (stereo not drawn), for which the Potency result was “inactive”.

Take `CCCNC(=O)[C@H]1O[C@H]1C(=O)N[C@H](C(=O)N1CCC[C@@H]1C(=O)OC)C(C)CC` (stereo partly drawn): the Potency result is “inactive”.

Turning to `C[C@H](CCC(=O)O)[C@H]1CC[C@H]2[C@@H]3[C@H](O)C[C@@H]4C[C@H](O)CC[C@]4(C)[C@@H]3CC[C@]12C`, the Potency result is “inactive”.

Regarding `C[C@H]1O[C@H](O[C@H]2[C@H](O)[C@@H](O)[C@@H](O[C@H]3[C@H](O)[C@@H](O)C(O)O[C@H]3CO)O[C@H]2CO)[C@H](O)[C@@H](O)[C@H]1N[C@H]1C=C(CO)[C@@H](O)[C@H](O)[C@@H]1O` (stereo partly drawn), the Potency result was “inactive”.

As to `CC(=O)O[C@H]1C[C@@H]2CC[C@H]3[C@H]4C[C@H]([N+]5(C)CCCCC5)[C@@H](OC(C)=O)[C@@]4(C)CC[C@@H]3[C@@]2(C)C[C@H]1N1CCCCC1`, the Potency result is “inactive”.

Take `CON=C(C(=O)N[C@@H]1C(=O)N2C(C(=O)O)=C(CSC(=O)c3ccco3)CS[C@H]12)c1csc(N)n1`: the Potency entry was “inactive”.

In the case of `O=C(O)[C@H](CC(=O)N1C[C@@H]2CCCC[C@H]2C1)Cc1ccccc1`, the Potency result is “inactive”.

Turning to `Nc1nc(=O)n([C@H]2CSC(CO)O2)cc1F` (stereo partly drawn), the Potency result is “inactive”.

As to `C[C@H]1C[C@H]2[C@@H]3CCC4=CC(=O)C=C[C@]4(C)[C@@H]3C(=O)C[C@]2(C)[C@@]1(O)C(=O)CO`, the Potency entry was “inactive”.

With `O=C(C[C@@H]1CC=CCCC(=O)O[C@H](c2ccccc2)CNC1=O)NCc1ccc(Cl)cc1`, the Potency entry was “inactive”.

In the case of `NC[C@H]1O[C@H](O[C@H]2[C@@H](O)[C@@H](O[C@H]3O[C@H](CO)[C@@H](O)[C@H](N)[C@@H]3O)[C@H](N)C[C@@H]2N)[C@H](N)C[C@H]1O`, the Potency entry is “inactive”.

Take `O=C(O)C(=O)Nc1cccc(C2=NN=N[N]2)c1`: the Potency entry was “inactive”.

`C[C@@H]1[C@H](C)CC[C@]2(C(=O)O)CC[C@]3(C)C(=CC[C@@H]4[C@@]5(C)C[C@@H](O)[C@H](O)[C@@](C)(CO)[C@H]5CC[C@]43C)[C@@H]12`: the Potency result is “inactive”.

On to `CC(C)(O)CC[C@@H](O)[C@](C)(O)[C@H]1CC[C@@]2(O)C3=CC(=O)[C@@H]4C[C@@H](O)[C@@H](O)C[C@]4(C)[C@@H]3CC[C@]12C`, for which the Potency result is “inactive”.

As for `C[C@]12CCC(=O)C=C1[C@@H]1CC1[C@H]1[C@H]3[C@@H]4C[C@H]4[C@@]4(CCC(=O)O4)[C@@]3(C)CC[C@H]12` (stereo partly drawn), the Potency entry was “inactive”.
